Screening results as filed in PubChem BioAssay.
PK Bst: Pyruvate Kinase | Potency, µM | 51,000 compounds, 1.2% hits | purified pyruvate kinase, luminescence ATP production; ribose 5-phosphate activator present at AC10 | AID 361, 2006; in the data active = potency below about 11 µM; inconclusive = mostly about 12 µM to 25 µM;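 the screen sought inhibitors and activators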
FLuc inh: qHTS Assay for Inhibitors of Firefly Luciferase | purified firefly luciferase, luminescence, 8 min | 72,000 compounds, 2.2% hits | Potency, µM (doses to about 57.1 µM), most hits filed as inhibitors; active = well fitted inhibition curve with a large enough effect; inconclusive = small, poorly fitted or top-dose-only effect; note: nearly all actives have a fitted effect of over 40% in size
Target sequence (P08659 whole entry, looked up): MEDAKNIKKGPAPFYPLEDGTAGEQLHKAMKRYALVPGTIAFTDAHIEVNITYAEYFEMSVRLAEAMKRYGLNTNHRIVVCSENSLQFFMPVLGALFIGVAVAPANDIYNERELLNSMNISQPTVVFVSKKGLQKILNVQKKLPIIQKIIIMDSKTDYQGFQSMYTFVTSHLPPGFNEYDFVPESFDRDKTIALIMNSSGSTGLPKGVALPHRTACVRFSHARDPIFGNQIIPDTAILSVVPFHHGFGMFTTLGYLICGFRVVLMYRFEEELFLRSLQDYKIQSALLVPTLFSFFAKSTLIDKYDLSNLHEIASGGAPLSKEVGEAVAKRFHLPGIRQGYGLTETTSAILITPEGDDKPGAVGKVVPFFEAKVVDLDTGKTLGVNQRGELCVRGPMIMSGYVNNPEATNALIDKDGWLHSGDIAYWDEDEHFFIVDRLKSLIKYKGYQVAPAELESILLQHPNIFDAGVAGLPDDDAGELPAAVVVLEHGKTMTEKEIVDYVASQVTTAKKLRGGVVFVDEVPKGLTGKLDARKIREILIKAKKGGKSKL
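Compounds were tested as concentration series (qHTS) against purified P. pyralis luciferase with luciferin and 10 uM ATP in 50 mM imidazole pH 7.2, 50 mM KCl, 7 mM MgCl2, 0.01% Tween 20, 0.05% BSA. Luminescence was read after 8 min at ambient temperature.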
GBA mod: Glucocerebrosidase; purified enzyme, resorufin glucoside fluorescence (screen aimed at inhibitors), 20 min; 48,000 compounds, 1.1% hits; Lysosomal acid glucosylceramidase (Homo sapiens), P04062; Potency, µM; in the data active = potency below about 15 µM; inconclusive = mostly about 16 µM to 33 µM;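 note: the screen sought inhibitors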
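Normal human glucocerebrosidase (0.2 nM final) was assayed with resorufin β-D-glucopyranoside (30 uM final) in 50mM citric acid/KH2PO4, 10mM sodium taurocholate, 0.01% tween-20, pH 5.9. Compounds were titrated; fluorescence (Ex 548, Em 600) read after 20 min at RT.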
A number is an active result; [ ] = dose if it differs, or a comment. Shown are actives, neighbours in structure and some others; about 3.4% of the full set was active somewhere.

Clc1ccc(-c2nnc(NC3=NCCCCC3)o2)cc1 was read as PK Bst 6.41, FLuc inh 2.51µM and GBA mod inactive.
For N#CCSc1nc2c(sc(=S)n2Cc2ccco2)c(=O)n1-c1ccc(F)cc1 the results were PK Bst inactive, FLuc inh inactive and GBA mod 6.
Screening COc1ccc(-c2nc3cnc(N4CCOCC4)nc3n(CCc3ccccc3)c2=O)cc1 returned FLuc inh inactive[11.4 µM].
Screening CCOC(=O)c1cnc2c(cnn2CC)c1NN=C(C)C returned FLuc inh inactive.
Cc1ccc(-n2c(C)cc(C3N=C(N)Nc4nc5ccccc5n43)c2C)c(C)c1 (stereo not drawn) was read as PK Bst inactive, FLuc inh inactive and GBA mod inconclusive.
Screening CC(C)C(=O)Cc1ccc2ccccc2n1 returned FLuc inh inactive[11.4 µM].
`CCOC(=O)c1c(NC(=O)c2ccn(CC)n2)sc2c1CCCC2` gave PK Bst inactive, FLuc inh inactive and GBA mod inactive.
COc1ccc(NC2=Nc3ccccc3CC2)cc1 was read as PK Bst inactive, FLuc inh 20µM and GBA mod inactive.
COc1ccccc1N1CCN(c2ccc(-c3ccccc3)nn2)CC1 was read as PK Bst 1.63, FLuc inh 0.631µM and GBA mod inactive.
`Cc1[nH]n(-c2ccccc2)c(=O)c1/C=N/O` gave FLuc inh inactive.
For CON(C)C(=O)c1nnc2c(n1)[nH]c1ccccc12 the results were FLuc inh inactive[11.4 µM].
For Nc1ccc2oc(-c3cccs3)nc2c1 the results were PK Bst inactive, FLuc inh inconclusive and GBA mod inactive.
c1ccc2c3c([nH]c2c1)-c1[nH]ncc1CC3 was read as PK Bst 3.14, FLuc inh inactive and GBA mod inactive.
`Cc1ccc(C(C(=O)NC2CCCC2)N(C(=O)c2csnn2)C2CCCC2)o1` (stereo not drawn) gave PK Bst inactive, FLuc inh inactive and GBA mod inactive.
Cc1noc(C)c1C(=O)N1CCC2(CC1)CN(c1ccccc1)C2 was read as FLuc inh inactive[11.4 µM].
Fc1ccc(Nc2ncncc2-c2ccoc2)cc1 was read as FLuc inh inactive[2.29 µM].
c1nnc(NC2=NCCCCC2)s1 was read as PK Bst inactive, FLuc inh inactive and GBA mod inactive.
`CN(C)Cc1cc(C(F)(F)F)ccc1C(O)(c1ccccc1)c1ccccc1` gave FLuc inh inactive[11.4 µM].
`O=C(O)c1cc2cc(Cc3cccnc3)ccc2o1` gave FLuc inh inactive.
Screening Cc1ccc(OCc2occc2C(=O)O)cc1 returned FLuc inh inactive.
For O=C1C=C[C@@H](O)[C@H]2[C@@H]3C(=O)N(C[C@@H]4CCCO4)C(=O)[C@@H]3CC[C@H]12 the results were FLuc inh inactive[11.4 µM].
`COc1ccccc1Cn1c(-c2ccco2)nc2nc3ccccc3nc21` gave PK Bst inactive, FLuc inh 3.2µM and GBA mod inactive.
`CC(C)(CO)[C@H](O)C(=O)NCCC(=O)O` gave FLuc inh inactive.
Screening CCOC(=O)c1c(C)[nH]c(C(=O)COC(=O)C2CC2C)c1C (stereo not drawn) returned PK Bst inactive, FLuc inh 10µM and GBA mod 7.76.
For Cc1c(-c2ccc(O)cc2)nn(-c2ccc(O)cc2)c1-c1ccc(OCCN2CCCCC2)cc1 the results were FLuc inh inactive.
`O=C(Nc1ccc2nsnc2c1)c1ccc2c(c1)OCO2` gave FLuc inh 3.16µM and GBA mod inactive.
`COc1cccc(-c2cc(NCc3ccccc3)ncn2)c1` gave FLuc inh inactive[2.29 µM].
For c1ccc(-c2cn3nc(-c4ccccc4)sc3n2)cc1 the results were FLuc inh 0.126µM.
O=C(Nc1ccc2c(c1)OCO2)c1cnn2cccnc12 was read as PK Bst inactive, FLuc inh 20µM and GBA mod inactive.
Screening O=C1CN(C(=O)COC(=O)CCC(=O)c2ccc3c(c2)OCCO3)c2ccccc2N1 returned FLuc inh 20µM and GBA mod inactive.
Screening N=C(N)SCCON1C(=O)c2ccccc2C1=O returned FLuc inh inactive[11.4 µM].
For N[C@@H](Cc1c[nH]c2ccccc12)C(=O)NCC(=O)O the results were FLuc inh inactive[11.4 µM].
Screening O=C(Cc1n[nH]c(=O)c2ccccc12)OCC(=O)c1ccc2c(c1)OCCO2 returned FLuc inh inactive and GBA mod inactive.
O=C(Nc1ccc2c(c1)OCCO2)c1c(F)cccc1F was read as FLuc inh 12.6µM and GBA mod inactive.
`Cc1cc(C2N=C(N)Nc3nc4ccccc4n32)c(C)n1-c1ccccc1Cl` (stereo not drawn) gave PK Bst inactive, FLuc inh inactive and GBA mod 13.
Screening O=C(Oc1ccccc1)c1ccc(-n2cnnn2)cc1 returned PK Bst inactive, FLuc inh inactive and GBA mod inactive.
COc1ccccc1CNc1cc(-c2ccoc2)ncn1 was read as FLuc inh inactive[2.29 µM].
O=C(CSc1nnc(CNc2ccccc2)o1)N1CCc2ccccc21 was read as PK Bst inactive, FLuc inh inactive and GBA mod inactive.
For COc1ccc(C2C(C#N)=C(SC)NC3=C2C(=O)CC(C)(C)C3)cc1 (stereo not drawn) the results were PK Bst inactive and FLuc inh inactive.
`O=S(=O)(NC1CCCC1)c1ccc(S(=O)(=O)N2CCCN(Cc3ccccc3)C2)cc1` gave PK Bst inactive, FLuc inh inactive and GBA mod 14.7.
`Cn1cccc1C(=O)OCC(=O)Nc1cc(C(C)(C)C)nn1-c1ccccc1` gave PK Bst inactive, FLuc inh inactive and GBA mod inactive.
Screening O=S(=O)(NC1CCCCCC1)c1cccc2cccnc12 returned PK Bst 11, FLuc inh inactive and GBA mod inactive.
`COc1ccccc1N1CCN(c2nc(-c3ccccc3)cc(C(F)(F)F)n2)CC1` gave PK Bst inactive, FLuc inh inactive and GBA mod inactive.
`O=C(COC(=O)COc1ccc(Nc2ccccc2)cc1)NCc1ccco1` gave PK Bst inactive and FLuc inh inactive.
`N#Cc1cccc(-c2ccc3ncnc(NCc4ccccc4)c3c2)c1` gave FLuc inh inactive[2.29 µM].
`OC[C@@H]1O[C@@H](n2cnc3c(NC4CCCC4)ncnc32)[C@@H](O)[C@H]1O` gave FLuc inh inactive.
Screening CN(C)CC(O)COc1cccc(OCC(O)CN(C)C)c1 (stereo not drawn) returned PK Bst inactive and FLuc inh inactive.
O=C1c2ccccc2S(=O)(=O)N1Cc1nnc(-c2ccccc2Br)o1 was read as FLuc inh inactive and GBA mod inactive.
`COc1ccc(N=c2oc3c(OC)cccc3cc2C(=O)NCc2ccco2)c(OC)c1` gave PK Bst inactive, FLuc inh inactive and GBA mod 2.1.
